Among the data in ChEMBL document CHEMBL1961873, “Compounds: GSK PKIS; Assays: Nanosyn kinase panel” (2012) are inhibition values, retold here.

Experiment [1] deals with Tyrosine-protein kinase ABL1 (Homo sapiens), P00519 [T315I]. The following applies: at 1 µM.
The subject of experiment [2] is Tyrosine-protein kinase ABL1 (Homo sapiens), P00519 [Y253F]. The settings on record: at 0.1 µM.
For experiment [3] the test system is unchanged. The settings on record: at 1 µM.
In experiment [4] the target is Tyrosine-protein kinase ABL1 (Homo sapiens) (UniProt P00519). The settings on record: at 0.1 µM.
Experiment [5] shares this target. The settings on record: at 1 µM.
Experiment [6] addresses ALK tyrosine kinase receptor (Homo sapiens) (UniProt Q9UM73). The settings on record: at 0.1 µM.
For experiment [7] the target is unchanged. The settings on record: at 1 µM.
Experiment [8] concerns the target Tyrosine-protein kinase ABL2 (Homo sapiens) (UniProt P42684). The settings on record: at 0.1 µM.
The target is the same in experiment [9]. The following applies: at 1 µM.
For experiment [10], the target named is Tyrosine-protein kinase receptor UFO (Homo sapiens) (UniProt P30530). The following applies: at 0.1 µM.
Tyrosine-protein kinase receptor UFO (Homo sapiens), sequence (P30530 whole entry): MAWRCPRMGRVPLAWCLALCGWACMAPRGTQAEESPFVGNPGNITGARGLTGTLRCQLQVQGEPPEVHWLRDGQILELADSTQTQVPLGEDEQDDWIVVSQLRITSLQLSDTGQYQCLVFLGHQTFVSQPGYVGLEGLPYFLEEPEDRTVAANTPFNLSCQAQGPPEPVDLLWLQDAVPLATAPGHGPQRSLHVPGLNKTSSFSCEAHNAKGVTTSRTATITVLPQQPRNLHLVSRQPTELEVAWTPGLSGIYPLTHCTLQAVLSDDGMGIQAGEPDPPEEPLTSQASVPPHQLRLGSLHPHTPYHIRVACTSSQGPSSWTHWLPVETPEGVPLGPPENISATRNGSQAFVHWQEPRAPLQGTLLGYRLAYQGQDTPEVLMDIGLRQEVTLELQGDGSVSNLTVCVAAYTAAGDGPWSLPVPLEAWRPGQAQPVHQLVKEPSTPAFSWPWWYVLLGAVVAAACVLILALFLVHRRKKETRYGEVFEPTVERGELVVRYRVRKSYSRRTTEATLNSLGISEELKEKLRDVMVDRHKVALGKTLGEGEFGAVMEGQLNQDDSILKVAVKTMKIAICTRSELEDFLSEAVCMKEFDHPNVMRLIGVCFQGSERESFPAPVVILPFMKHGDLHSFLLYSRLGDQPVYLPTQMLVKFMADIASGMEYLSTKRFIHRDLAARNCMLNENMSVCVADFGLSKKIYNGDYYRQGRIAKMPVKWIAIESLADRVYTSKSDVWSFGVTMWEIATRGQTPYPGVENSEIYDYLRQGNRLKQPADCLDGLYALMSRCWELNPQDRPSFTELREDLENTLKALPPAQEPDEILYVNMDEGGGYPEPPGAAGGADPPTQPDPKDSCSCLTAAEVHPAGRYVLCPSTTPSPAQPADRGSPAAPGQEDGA
For experiment [11] the target is unchanged. The settings on record: at 1 µM.
The target in experiment [12] is Tyrosine-protein kinase Blk (Homo sapiens) (UniProt P51451). The following applies: at 0.1 µM.
Tyrosine-protein kinase Blk (Homo sapiens), sequence (P51451 2-505 limits assumed): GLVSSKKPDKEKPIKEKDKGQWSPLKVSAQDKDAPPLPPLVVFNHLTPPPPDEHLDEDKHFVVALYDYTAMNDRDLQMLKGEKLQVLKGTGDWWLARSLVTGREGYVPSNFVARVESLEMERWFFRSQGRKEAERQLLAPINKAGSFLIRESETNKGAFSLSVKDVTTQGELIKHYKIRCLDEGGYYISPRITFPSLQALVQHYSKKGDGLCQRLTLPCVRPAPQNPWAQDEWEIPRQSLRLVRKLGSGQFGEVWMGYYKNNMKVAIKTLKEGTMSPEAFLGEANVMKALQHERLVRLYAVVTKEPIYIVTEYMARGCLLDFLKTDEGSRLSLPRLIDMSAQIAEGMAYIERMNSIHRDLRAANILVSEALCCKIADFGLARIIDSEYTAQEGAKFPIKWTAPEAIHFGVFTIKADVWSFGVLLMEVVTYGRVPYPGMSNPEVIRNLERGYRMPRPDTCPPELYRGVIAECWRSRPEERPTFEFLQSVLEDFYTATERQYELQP
For experiment [13] the target is unchanged. The settings on record: at 1 µM.
Experiment [14] addresses T1, Cytoplasmic tyrosine-protein kinase BMX (Homo sapiens) (UniProt P51813).
T1 sequence (whole entry): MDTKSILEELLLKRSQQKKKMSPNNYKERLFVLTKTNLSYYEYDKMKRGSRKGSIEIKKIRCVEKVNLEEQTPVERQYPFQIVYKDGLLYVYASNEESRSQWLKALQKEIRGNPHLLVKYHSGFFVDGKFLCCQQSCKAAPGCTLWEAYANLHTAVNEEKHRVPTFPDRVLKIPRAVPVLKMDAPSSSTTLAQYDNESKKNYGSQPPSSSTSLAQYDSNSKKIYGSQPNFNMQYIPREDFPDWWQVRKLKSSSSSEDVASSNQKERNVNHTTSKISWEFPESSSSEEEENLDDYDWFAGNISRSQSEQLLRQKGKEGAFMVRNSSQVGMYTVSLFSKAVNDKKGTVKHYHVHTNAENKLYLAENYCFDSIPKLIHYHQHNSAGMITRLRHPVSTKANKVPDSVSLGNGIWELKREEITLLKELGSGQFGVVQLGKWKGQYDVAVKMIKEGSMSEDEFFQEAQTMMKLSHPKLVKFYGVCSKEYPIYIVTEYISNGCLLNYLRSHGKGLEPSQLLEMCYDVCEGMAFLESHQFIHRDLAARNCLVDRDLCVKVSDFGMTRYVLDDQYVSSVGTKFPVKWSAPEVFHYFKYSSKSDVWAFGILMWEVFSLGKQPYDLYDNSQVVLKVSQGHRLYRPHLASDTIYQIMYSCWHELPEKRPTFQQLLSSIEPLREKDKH
The settings on record: at 0.1 µM.

Experiment [15] has as its target T1, Cytoplasmic tyrosine-protein kinase BMX (Homo sapiens). The settings on record: at 1 µM.
The target in experiment [16] is Protein-tyrosine kinase 6 (Homo sapiens) (UniProt Q13882). The following applies: at 0.1 µM.
Protein-tyrosine kinase 6 (Homo sapiens), sequence (Q13882 whole entry, looked up): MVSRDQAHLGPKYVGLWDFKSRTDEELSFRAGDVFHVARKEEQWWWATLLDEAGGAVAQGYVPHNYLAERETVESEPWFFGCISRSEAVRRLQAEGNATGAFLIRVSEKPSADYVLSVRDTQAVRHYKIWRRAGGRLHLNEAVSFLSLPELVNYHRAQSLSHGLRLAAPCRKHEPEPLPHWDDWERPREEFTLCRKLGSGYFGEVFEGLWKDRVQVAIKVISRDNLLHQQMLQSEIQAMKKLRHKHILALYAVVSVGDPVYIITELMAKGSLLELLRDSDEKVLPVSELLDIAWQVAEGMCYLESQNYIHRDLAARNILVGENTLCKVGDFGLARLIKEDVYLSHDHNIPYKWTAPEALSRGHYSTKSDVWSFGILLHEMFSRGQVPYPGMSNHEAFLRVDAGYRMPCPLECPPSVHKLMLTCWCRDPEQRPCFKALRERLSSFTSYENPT
For experiment [17] the target is unchanged. The following applies: at 1 µM.
Experiment [18] addresses Tyrosine-protein kinase BTK (Homo sapiens) (UniProt Q06187). The settings on record: at 0.1 µM.
Experiment [19] shares this target. The following applies: at 1 µM.
Experiment [20] concerns the target Tyrosine-protein kinase CSK (Homo sapiens) (UniProt P41240). The following applies: at 0.1 µM.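 Further: value given is the averaged percent inhibition of CSK kinase activity, from the GSK PKIS kinase inhibitor set screening panel.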

ALK tyrosine kinase receptor (Homo sapiens), sequence (Q9UM73 19-1620 limits assumed): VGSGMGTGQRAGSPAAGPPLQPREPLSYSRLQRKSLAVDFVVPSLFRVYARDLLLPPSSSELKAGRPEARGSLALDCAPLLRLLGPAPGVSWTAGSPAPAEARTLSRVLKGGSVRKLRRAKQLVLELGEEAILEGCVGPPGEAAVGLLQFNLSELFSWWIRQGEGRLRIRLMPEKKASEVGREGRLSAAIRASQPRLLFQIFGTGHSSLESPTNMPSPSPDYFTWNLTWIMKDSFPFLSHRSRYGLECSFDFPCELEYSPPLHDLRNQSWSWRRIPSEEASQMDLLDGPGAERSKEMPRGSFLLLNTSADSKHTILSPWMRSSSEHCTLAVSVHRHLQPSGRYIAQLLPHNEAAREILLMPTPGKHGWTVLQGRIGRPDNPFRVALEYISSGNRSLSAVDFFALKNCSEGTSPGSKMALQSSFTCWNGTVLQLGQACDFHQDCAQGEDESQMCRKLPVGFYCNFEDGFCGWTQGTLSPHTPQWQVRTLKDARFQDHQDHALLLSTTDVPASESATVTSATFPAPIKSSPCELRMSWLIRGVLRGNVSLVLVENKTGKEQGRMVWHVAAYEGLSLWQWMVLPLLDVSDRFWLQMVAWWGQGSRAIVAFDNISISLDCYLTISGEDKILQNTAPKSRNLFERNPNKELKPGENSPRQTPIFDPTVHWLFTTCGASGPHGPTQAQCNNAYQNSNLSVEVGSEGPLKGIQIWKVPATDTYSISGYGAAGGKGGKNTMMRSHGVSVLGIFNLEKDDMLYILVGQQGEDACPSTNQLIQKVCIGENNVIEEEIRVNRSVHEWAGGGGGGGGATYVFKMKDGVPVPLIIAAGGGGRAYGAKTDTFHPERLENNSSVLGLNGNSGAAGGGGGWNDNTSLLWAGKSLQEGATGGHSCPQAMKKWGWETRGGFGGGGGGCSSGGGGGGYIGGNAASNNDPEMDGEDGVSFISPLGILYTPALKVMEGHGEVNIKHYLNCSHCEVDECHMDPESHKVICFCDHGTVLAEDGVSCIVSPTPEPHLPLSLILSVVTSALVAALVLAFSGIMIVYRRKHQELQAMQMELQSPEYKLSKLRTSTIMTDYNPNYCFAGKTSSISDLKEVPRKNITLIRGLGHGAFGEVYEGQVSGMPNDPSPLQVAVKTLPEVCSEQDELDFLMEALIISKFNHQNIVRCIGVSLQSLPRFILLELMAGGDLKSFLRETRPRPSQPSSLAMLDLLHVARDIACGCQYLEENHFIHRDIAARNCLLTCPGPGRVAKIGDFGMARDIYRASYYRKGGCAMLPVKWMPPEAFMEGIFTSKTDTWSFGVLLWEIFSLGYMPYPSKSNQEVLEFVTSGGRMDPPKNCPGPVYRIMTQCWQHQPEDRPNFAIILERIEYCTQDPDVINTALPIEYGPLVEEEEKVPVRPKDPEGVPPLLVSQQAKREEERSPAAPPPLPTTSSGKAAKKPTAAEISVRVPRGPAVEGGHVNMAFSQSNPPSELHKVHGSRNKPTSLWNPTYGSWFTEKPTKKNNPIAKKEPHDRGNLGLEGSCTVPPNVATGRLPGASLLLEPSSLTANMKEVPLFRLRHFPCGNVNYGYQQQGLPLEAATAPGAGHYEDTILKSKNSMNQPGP
Tyrosine-protein kinase ABL2 (Homo sapiens), sequence (P42684 whole entry): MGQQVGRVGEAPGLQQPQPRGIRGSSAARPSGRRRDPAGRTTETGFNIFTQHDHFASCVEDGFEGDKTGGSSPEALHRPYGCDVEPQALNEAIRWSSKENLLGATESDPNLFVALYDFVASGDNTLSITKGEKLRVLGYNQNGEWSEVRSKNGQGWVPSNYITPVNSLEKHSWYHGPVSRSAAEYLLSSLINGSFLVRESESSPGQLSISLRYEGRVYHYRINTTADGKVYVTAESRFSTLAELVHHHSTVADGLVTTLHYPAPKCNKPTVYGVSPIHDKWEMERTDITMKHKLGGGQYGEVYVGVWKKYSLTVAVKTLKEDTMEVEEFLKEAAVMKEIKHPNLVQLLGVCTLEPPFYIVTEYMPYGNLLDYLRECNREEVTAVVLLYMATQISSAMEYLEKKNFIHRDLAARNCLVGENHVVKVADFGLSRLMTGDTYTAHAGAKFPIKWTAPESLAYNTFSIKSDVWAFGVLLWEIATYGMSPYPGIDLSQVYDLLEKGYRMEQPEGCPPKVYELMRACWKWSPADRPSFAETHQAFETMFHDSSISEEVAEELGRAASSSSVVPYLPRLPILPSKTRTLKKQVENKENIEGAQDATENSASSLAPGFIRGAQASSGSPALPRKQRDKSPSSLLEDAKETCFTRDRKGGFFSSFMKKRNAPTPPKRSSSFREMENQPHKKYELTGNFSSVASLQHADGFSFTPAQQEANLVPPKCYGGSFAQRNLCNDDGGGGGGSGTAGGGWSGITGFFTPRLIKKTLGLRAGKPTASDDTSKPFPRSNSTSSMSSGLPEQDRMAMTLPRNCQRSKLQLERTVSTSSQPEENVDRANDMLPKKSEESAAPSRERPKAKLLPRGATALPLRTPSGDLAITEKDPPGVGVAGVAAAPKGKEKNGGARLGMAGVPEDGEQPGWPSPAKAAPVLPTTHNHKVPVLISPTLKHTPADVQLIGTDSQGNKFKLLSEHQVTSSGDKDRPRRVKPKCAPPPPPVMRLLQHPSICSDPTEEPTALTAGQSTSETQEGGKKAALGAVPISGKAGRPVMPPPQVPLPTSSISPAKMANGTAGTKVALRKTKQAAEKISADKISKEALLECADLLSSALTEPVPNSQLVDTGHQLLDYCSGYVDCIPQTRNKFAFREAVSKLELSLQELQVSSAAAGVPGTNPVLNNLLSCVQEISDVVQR
Tyrosine-protein kinase CSK (Homo sapiens), sequence (P41240 2-450 limits assumed): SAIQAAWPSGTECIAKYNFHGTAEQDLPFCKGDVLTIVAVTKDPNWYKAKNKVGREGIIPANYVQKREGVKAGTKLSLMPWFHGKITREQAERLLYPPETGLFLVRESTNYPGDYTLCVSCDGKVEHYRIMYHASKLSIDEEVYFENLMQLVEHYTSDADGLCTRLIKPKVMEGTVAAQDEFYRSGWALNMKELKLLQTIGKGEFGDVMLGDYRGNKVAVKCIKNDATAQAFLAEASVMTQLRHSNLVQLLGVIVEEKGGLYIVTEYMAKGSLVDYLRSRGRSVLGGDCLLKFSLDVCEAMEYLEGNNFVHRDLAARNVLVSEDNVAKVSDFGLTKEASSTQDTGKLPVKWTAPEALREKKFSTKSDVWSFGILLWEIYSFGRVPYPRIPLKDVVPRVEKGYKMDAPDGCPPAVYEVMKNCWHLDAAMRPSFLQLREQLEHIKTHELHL

Take `COc1ccc(CNC(=O)c2ccc(-c3cc(-c4nnc(C)o4)ccc3C)cc2)cc1`: the inhibition in experiment [1] was determined as 6.32%; in experiment [2], 3.15%; in experiment [3], 5.25%; in experiment [4] it was 4.76%; in experiment [5], 6.46%; in experiment [6] it was 0.25%. Besides, the inhibition in experiment [7] is -0.53%; in experiment [8], 4.31%; in experiment [9], 4.39%; in experiment [10], 4.83%; in [11] it was 2.74%; in experiment [12], 2.54%. The inhibition in experiment [13] is 0.87%; in experiment [14], -0.31%; in experiment [15], 0.63%; in [16], 0.56%; in [17], 4.1%; in experiment [18], 0.04%. For the same molecule, the inhibition was determined as 2.36% in [19] and 3.65% in experiment [20].
In the case of `CCN1CCC(CC(=O)Nc2n[nH]c3nnc(-c4cccc(F)c4F)cc23)CC1`, the inhibition in experiment [1] worked out at 3.8%; in experiment [2] it was 3.03%; in experiment [3], 2.59%; in experiment [4], 4%; in experiment [5] it was 4.16%; in experiment [6] it was 2.51%. Moreover, the inhibition in experiment [7] was 0.86%; in experiment [8], 3.37%; in [9], 3.96%; in [10], 0.47%; in experiment [11], 0.83%; in experiment [12], 3.37%. For the same molecule, the inhibition in experiment [13] turned out to be 3.76%; in experiment [14] it was 1.54%; in experiment [15], 1.09%; in experiment [16] it was 2.53%; in [17] it was 1.16%; in experiment [18], 0.54%. Further, the inhibition was 1.15% in [19] and -1.69% in [20].
Regarding `CCN(CC)S(=O)(=O)c1ccc(OC)c(Nc2ncc(-c3ccccc3)o2)c1`, the inhibition in [1] was determined as 8.65%; in experiment [2], 9.09%; in experiment [3], 41.8%; in [4], 3.01%; in [5] it was 28.1%; in [6], 0.5%. Besides, the inhibition in experiment [7] is 4.19%; in experiment [8] it was 6.09%; in [9] it was 36.6%; in experiment [10], 0.5%; in experiment [11], -0.53%; in [12], 3.51%. Moreover, the inhibition in experiment [13] was 31.4%; in experiment [14], -2.19%; in [15] it was 7.38%; in experiment [16], -0.82%; in [17] it was 3.3%; in [18] it was 2.59%. Besides, the inhibition stood at 3.38% in [19] and 1.59% in experiment [20].
On to `COc1ccc(-c2cc(-c3c[nH]nc3-c3ccccn3)ccn2)cc1`, for which the inhibition came to 5.41% in [1]; 12.3% in experiment [2]; 48.3% in experiment [3]; 14.1% in experiment [4]; 59.8% in experiment [5]; 3.73% in experiment [6]. Besides, the inhibition was 5.23% in experiment [7]; 3.35% in [8]; 35.6% in experiment [9]; -6.83% in [10]; -5.64% in experiment [11]; 4.09% in experiment [12]. In addition, the inhibition was 3.9% in [13]; -1.41% in [14]; 5.27% in experiment [15]; 6.49% in experiment [16]; 7.25% in [17]; 2.09% in experiment [18]. Besides, the figures for the inhibition in experiment [19] and in experiment [20] were 1.28% and 7.77%, respectively.
In the case of `Cc1ccc2c(-c3ccnc(Nc4ccccc4)n3)c(-c3ccc(F)cc3)nn2n1`, the inhibition is 20.2% in experiment [1]; 11.5% in experiment [2]; 42.2% in [3]; 5.24% in experiment [4]; 35.5% in [5]; 2.29% in experiment [6]. In addition, the inhibition is 5.55% in [7]; 4.61% in experiment [8]; 34.1% in experiment [9]; -5.33% in [10]; -3.51% in experiment [11]; 6.22% in [12]. The inhibition in experiment [13] was 49%; in experiment [14], 3.36%; in [15], 42.7%; in experiment [16], 15.2%; in experiment [17], 63.4%; in [18] it was 2.84%. Also, the inhibition came to 6.06% in experiment [19] and 3.99% in [20].
Consider `NC(=O)c1sc(-n2cnc3ccc(C(F)(F)F)cc32)cc1OCc1ccccc1Br`, for which the inhibition is 3.2% in experiment [1]; 3.65% in [2]; 2.05% in experiment [3]; 2.31% in [4]; 4.26% in experiment [5]; 1.39% in experiment [6]. The inhibition in [7] was 3.73%; in experiment [8], 1.79%; in experiment [9], 2.59%; in experiment [10], -8.18%; in experiment [11], -3.8%; in [12], 2.51%. Besides, the inhibition is 3.45% in [13]; 1.05% in experiment [14]; 2.91% in experiment [15]; 3.76% in [16]; 5.16% in experiment [17]; -0.59% in [18]. In addition, the inhibition in [19] was -2.44%; in [20] it was 4.79%.
Regarding `CC(C)COC(=O)c1ccc2c(c1)/C(=C/Nc1ccc(S(N)(=O)=O)cc1)C(=O)N2`, the inhibition in experiment [1] is 43.4%; in experiment [2] it was 4.12%; in experiment [3], 28.8%; in experiment [4] it was 1.58%; in [5] it was 36.3%; in experiment [6], -0.71%. Moreover, the inhibition in experiment [7] was 4.93%; in [8] it was 3.59%; in experiment [9], 20.4%; in [10], 1.97%; in experiment [11] it was 13.2%; in [12], 1.11%. For the same molecule, the inhibition is 28.6% in experiment [13]; 0.73% in experiment [14]; -1.5% in [15]; -2.24% in experiment [16]; -2.63% in [17]; -1.47% in experiment [18]. For the same molecule, the inhibition was -1.1% in experiment [19] and -2.24% in experiment [20].

Usually inhibition stands for the relative decrease from the control value, in per cent.
